From PubChem BioAssay AID602330 (Sanford-Burnham Center for Chemical Genomics, 2012)
In all, about 1,900 compounds went through this assay and about 85 (4%) were called active. A selection follows. A number with no mark means an inactive call. Cut-off read from the data, not from the text of the source: active = inhibition above about 40%; inactive = the rest.

What follows are compounds tested against 72 kDa type IV collagenase (Homo sapiens) (UniProt P08253) (assay: MMP-2 enzyme inhibition, confirmation, counter-screen for RPN11 inhibitor project, biochemical, fluorescence, single concentration (AID 602330;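 note: human MMP-2 activated beforehand with APMA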)). Settings: recombinant MMP-2, FRET peptide cleavage fluorescence; at 20 µM; hits give high values.
Chain of 72 kDa type IV collagenase (Homo sapiens) (P08253 whole entry, looked up): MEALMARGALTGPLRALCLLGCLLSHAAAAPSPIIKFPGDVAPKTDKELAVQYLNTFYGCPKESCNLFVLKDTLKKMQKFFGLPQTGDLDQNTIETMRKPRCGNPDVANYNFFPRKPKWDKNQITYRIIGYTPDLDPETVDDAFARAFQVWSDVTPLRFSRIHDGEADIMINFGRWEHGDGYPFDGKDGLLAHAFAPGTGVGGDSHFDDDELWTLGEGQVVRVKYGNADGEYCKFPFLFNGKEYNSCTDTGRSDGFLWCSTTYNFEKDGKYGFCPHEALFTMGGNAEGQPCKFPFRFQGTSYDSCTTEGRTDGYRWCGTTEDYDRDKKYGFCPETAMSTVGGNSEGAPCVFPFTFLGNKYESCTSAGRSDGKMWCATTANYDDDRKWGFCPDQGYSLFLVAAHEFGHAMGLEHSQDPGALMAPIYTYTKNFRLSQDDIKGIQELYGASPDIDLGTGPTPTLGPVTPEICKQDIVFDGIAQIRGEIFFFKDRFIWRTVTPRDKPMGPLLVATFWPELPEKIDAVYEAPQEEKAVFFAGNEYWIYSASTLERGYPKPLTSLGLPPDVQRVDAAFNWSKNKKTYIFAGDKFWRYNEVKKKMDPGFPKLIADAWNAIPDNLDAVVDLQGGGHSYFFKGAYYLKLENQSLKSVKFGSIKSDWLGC

First: CCN(CC)C(=O)CSc1nc2ccccc2n1CC(=O)N1CCN(c2ccccc2OC)CC1
Second: CCN1CCN(c2cc3nc(C)n(Cc4ccccc4)c(=O)c3cc2NC(=O)c2ccccc2F)CC1
The inhibition of the first is higher: 8.93% for the first, -12.5% for the second.

Going from `Cc1ccc(NC(=O)CN2CCc3ccccc3C2)cc1` to `C=CC[n+]1c(-c2ccc(C)cc2)csc1NNC(=O)Nc1ccccc1`, the inhibition rises from -29.5% to 26%.

Compared with `COc1ccc(CC(=O)Nc2ccc(-c3nnc(-c4ccc(C)cc4)o3)cc2)cc1`, `Cc1ccc(-c2nnc(-c3ccc(NC(=O)c4cccs4)cc3)o2)cc1` is lower in inhibition: -21.6% for the first, -49.7% for the second.

Going from `Oc1c(CN2CCCC2)cc(COCc2ccccc2)c2cccnc12` to `O=C(OCc1cc2ccccc2[nH]c1=O)c1cccnc1`, the inhibition falls from 14.7% to -65.4%.

First: CCc1ccc(-c2cc(C(=O)NCc3ccco3)c3ccccc3n2)s1
Second: CC(C)Oc1ccc(/C=C(\NC(=O)/C=C/c2ccco2)C(=O)NCCc2nc3ccccc3[nH]2)cc1
The inhibition of the first is higher: -10.6% for the first, -12% for the second.

Going from `Cc1c(NC(=O)CSc2cccc3cccnc23)c(=O)n(-c2ccccc2)n1C` to `O=C(CSc1cccc2cccnc12)N/N=C/c1cccnc1`, the inhibition falls from -0.79% to -15.4%.

Going from `Cc1c(N=Nc2ccc(N(C)C)cc2)c(=O)n(-c2ccccc2)n1C` to `CCOc1ccc(-n2c(O)c(/C=N/c3ccnn3Cc3ccncc3)c3ccccc3c2=O)cc1`, the inhibition rises from -25.6% to 1.46%.

Going from `COc1cccc(NC(=O)C(C)Oc2ccccc2)c1` (stereo not drawn) to `O=C(COc1cccc(F)c1)Oc1ccc(C(=O)c2ccccc2)cc1`, the inhibition rises from -39.6% to 8.62%.

Compared with `CCC/C=C(\CCC)C(NC(=O)Cc1ccccc1)c1ccc(C(=O)OC)cc1` (stereo not drawn), `CCc1ccc(NC(=O)CS(=O)CC(=O)NCCCc2ccccc2)cc1` (stereo not drawn) is higher in inhibition: -6.21% for the first, -2.62% for the second.

Going from `Cc1cc(/C=N/Nc2ccc([N+](=O)[O-])cn2)c(C)n1-c1cccc(C(=O)O)c1` to `Cc1nc2ccccc2nc(=O)c1NNc1ccc([N+](=O)[O-])cc1`, the inhibition rises from -54.4% to -26.6%.

Going from `COc1ccc(-n2c(SCC(=O)Nc3sc4c(c3C#N)CCCC4)nnc2-c2ccc(O)cc2)cc1` to `Cc1ccc(NC(=O)c2c(NC(=O)CCC(=O)O)sc3c2CCCCC3)cc1`, the inhibition rises from -2.87% to 20.7%.

Going from `CC(C)(C)NC(=O)CSC(=Nc1ccccc1F)NC#N` to `N#Cc1ccc(C(=O)Nc2cccc3cccnc23)c(F)c1`, the inhibition rises from -28.4% to -11%.

Going from `CC(=O)/C(=N\Nc1ccc(Cl)cc1Cl)Sc1cccc2cccnc12` to `NC(N)=N/N=C/c1ccc(OCc2ccc(Cl)cc2Cl)cc1`, the inhibition rises from -27.9% to 9.75%.

Compared with `C/C(=N/Nc1nc(-c2ccccc2)c(CC(=O)O)s1)c1ccccc1`, `Oc1ccc(/C=N/Nc2nc(-c3ccccc3F)nc3ccccc23)c(O)c1` is lower in inhibition: 4.1% for the first, -56.3% for the second.

Going from `CCCCCCCCCCOC(=O)Cn1c(COc2cccc(OC)c2)[n+](C)c2ccccc21` to `COc1cccc(-c2nn(-c3ccccc3)cc2/C=C(\C#N)C(=O)NCCCn2ccnc2)c1`, the inhibition falls from -10.1% to -13.9%.

First: COc1ccc2[nH]c(=O)c(-c3noc(-c4ccc(F)cc4)n3)cc2c1
Second: Cc1cccc(OCc2nnc(SCc3nc4cc(C(F)(F)F)ccc4c(=O)[nH]3)o2)c1
The inhibition of the first is lower: -20.1% for the first, 18.2% for the second.

Going from `Cc1ccc2cc(C#N)c(NCCNC(=S)NCCCN3CCOCC3)nc2c1` to `Cc1cc(/C=C2/SC(=O)N(CC(=O)N3CCCC3)C2=O)ccc1N1CCOCC1`, the inhibition falls from -15% to -23%.

First: O=C1NC(=O)C2C1C(c1ccc([N+](=O)[O-])cc1)=NN2Cc1ccccc1 (stereo not drawn)
Second: O=C(Nc1ccc(-c2nnc(-c3ccccc3)o2)cc1)c1ccc(Br)o1
The inhibition of the first is lower: -11.1% for the first, 35.4% for the second.

First: COc1ccc(Cl)cc1NC(=O)CCS(=O)(=O)c1ccc(Br)cc1
Second: O=C(CCS(=O)(=O)c1cccc2nonc12)NCCc1ccccc1Cl
The inhibition of the first is higher: -0.68% for the first, -10.6% for the second.

Compared with `CN=c1scc(-c2cc(OC)ccc2OC)n1/N=C/c1c(C)[nH]c2ccccc12`, `COc1cc(/C=C2/SC(=S)N(Cc3ccccc3)C2=O)cc(OC)c1O` is lower in inhibition: 22.9% for the first, -7.17% for the second.

Compared with `C=CCn1c(SCC(=O)NCc2ccccc2)nnc1-c1cc(Br)ccc1O`, `COc1ccc(CNC(=O)c2nnn(CC(=O)Nc3cc(C)cc(C)c3)c2N)cc1` is higher in inhibition: -13% for the first, 5.49% for the second.

Compared with `CC(C)Cn1c(CCC(=O)O)ccc1-c1cccs1`, `CC(=O)c1sc(N/N=C/c2ccc(C(C)C)cc2)nc1C` is higher in inhibition: -47.9% for the first, 20.1% for the second.

First: O=C(O)c1ccc(NN=CC2=C(N3CCOCC3)/C(=C/c3ccccc3)CC2)cc1
Second: CC1CCN(c2ccc3c(c2)S(=O)(=O)c2cc(C(=O)O)ccc2C3=O)CC1
The inhibition of the first is higher: -0.54% for the first, -51.3% for the second.

Going from `CCCS(=O)(=O)N1CCCC(C(=O)NCc2ccco2)C1` (stereo not drawn) to `CCOc1cc(/C=C2\SC(N3CCCC(C)C3)=NC2=O)ccc1O` (stereo not drawn), the inhibition falls from -7.67% to -18.9%.

Compared with `CSC1=N/C(=C\C=C\c2cccs2)C(=O)S1`, `CS(=O)(=O)c1ccc2c(c1)SC1=NC(=O)/C(=C/c3ccco3)C(=N)N12` is higher in inhibition: 10% for the first, 13% for the second.

First: CN(C)CCOC1c2ccccc2-c2ccccc21
Second: CCNCc1cc2cc(C)ccc2[nH]c1=O
The inhibition of the first is lower: -31.6% for the first, -21.9% for the second.

First: Cc1cc(OCC(=O)Nc2nccs2)c2c(C)c(C)c(=O)oc2c1
Second: Cc1sc2nc(COC(=O)C(NC(=O)c3ccc(Cl)cc3Cl)C(C)C)[nH]c(=O)c2c1C (stereo not drawn)
The inhibition of the first is higher: 0.79% for the first, -38.9% for the second.

Compared with `Nc1nonc1-n1nnc(C(=O)N/N=C/c2cc(Br)ccc2O)c1CSC1=NCCS1`, `CCOc1cc(/C=C2\SC(N3CCCCC3)=NC2=O)ccc1O` is lower in inhibition: -8.38% for the first, -18.1% for the second.

In the case of `C=CCn1c(=S)[nH]c2scc(-c3ccco3)c2c1=O`, the inhibition is reported as 40.5% (active).
With `N#Cc1c(-c2cccs2)nc(SCC(=O)c2ccc(Br)cc2)[nH]c1=O` the inhibition was 47% (active).
